Experimental data: PubChem BioAssay (NCATS)
Inconclusive results are not listed. Active and inactive are the calls of the source. Calls follow the shape of the dose curve; as a rule, active = well fitted curve in the direction sought with a large enough effect; inconclusive = small, poorly fitted or top-dose-only effect, or another doubt; inactive = no such curve, though single readings can be large; an effect the other way counts as inactive or inconclusive.

Experiments:
[1] = Quantitative High-Throughput drug screen in 47 multiple myeloma cell lines against the NCATS MIPE library collection: KMS12PE_JCRB cell viability assay (AID 1918972); also: nearly all actives have a fitted effect of over 30% in size
Outline: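 CellTiter-Glo ATP luminescence gave viability after 48 h compound treatment at 37C of 500 multiple myeloma cells per well. Normalisation used DMSO-only wells as 100% and media-only wells as 0% viability; primary qHTS of approved and investigational drugs.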

[2] = Quantitative High-Throughput drug screen in 47 multiple myeloma cell lines against the NCATS MIPE library collection: KMS20_JCRB cell viability assay (AID 1918973); also: nearly all actives have a fitted effect of over 45% in size
Outline: (§1)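 Viability readout: CellTiter-Glo luminescence following 5 min room-temperature incubation with reagent. Prior exposure: 48 h, 37C, humidified 5% CO2, 500 cells per well.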

[3] = Quantitative High-Throughput drug screen in 47 multiple myeloma cell lines against the NCATS MIPE library collection: KMS26_JCRB cell viability assay (AID 1918975); also: nearly all actives have a fitted effect of over 45% in size
Outline: as §1

[4] = Quantitative High-Throughput drug screen in 47 multiple myeloma cell lines against the NCATS MIPE library collection: MMM1_PLB cell viability assay (AID 1918976); also: nearly all actives have a fitted effect of over 35% in size
Outline: (§2)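 ATP-based CellTiter-Glo luminescence after 48 h drug exposure (37 °C, 5% CO2) of 500 myeloma cells per well. DMSO-only wells set 100% viability, media-only wells 0%; MIPE 4.0 library added by pin tool.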

[5] = Quantitative High-Throughput drug screen in 47 multiple myeloma cell lines against the NCATS MIPE library collection: NCIH929_DSMZ cell viability assay (AID 1918978); also: nearly all actives have a fitted effect of over 35% in size
Outline: as §2

[6] = Quantitative High-Throughput drug screen in 47 multiple myeloma cell lines against the NCATS MIPE library collection: OCIMY1_PLB cell viability assay (AID 1918979); also: nearly all actives have a fitted effect of over 35% in size
Outline: as §2

[7] = Quantitative High-Throughput drug screen in 47 multiple myeloma cell lines against the NCATS MIPE library collection: MM1S_ATCC cell viability assay (AID 1918980); also: nearly all actives have a fitted effect of over 45% in size
Outline: as §2

[8] = Quantitative High-Throughput drug screen in 47 multiple myeloma cell lines against the NCATS MIPE library collection: MM1R_ATCC cell viability assay (AID 1918981); also: nearly all actives have a fitted effect of over 35% in size
Outline: as §2

[9] = Quantitative High-Throughput drug screen in 47 multiple myeloma cell lines against the NCATS MIPE library collection: KMS21BM_JCRB cell viability assay (AID 1918974); conditions: ATP luminescence, 48 h; viability: at 45.8 µM (top of the series)
Outline: as §1

[10] = Quantitative High-Throughput drug screen in 47 multiple myeloma cell lines against the NCATS MIPE library collection: MOLP8_DSMZ cell viability assay (AID 1918977); also: nearly all actives have a fitted effect of over 45% in size
Outline: as §2

Measured: Potency
Potency is read from the fitted curve at half-maximal effect.

CC(O)=C(C#N)C(=O)Nc1cc(Br)ccc1Br
active: [1] 5.9 µM | [2] 6.62 µM | [3] 18.7 µM | [4] 16.6 µM | [7] 20.9 µM | [8] 20.9 µM
inactive: [5] | [6]

CC(C)N[C@@H]1CCn2c(=O)[nH]c3cccc(c32)[C@@H]1O
active: [1] 6.62 µM | [2] 10.5 µM | [9] 0.833 µM | [3] 26.4 µM | [4] 18.7 µM | [5] 9.35 µM | [7] 0.372 µM

CCN1CCN(C(=O)Cc2ccc(Nc3ncc(F)c(Nc4ccc(C(=O)Nc5ccccc5Cl)cc4)n3)cc2)CC1
active: [1] 1.05 µM | [2] 1.18 µM | [3] 8.33 µM | [10] 7.43 µM | [5] 2.64 µM | [6] 7.43 µM | [7] 5.9 µM

CC[C@@H]1[C@@H](C)O[C@@](O)([C@@H](C)[C@H](O)[C@H](C)[C@H]2OC(=O)C=CC=C[C@@H](C)[C@@H]([C@@H](C)[C@@H](O)[C@H](C)[C@@]3(O)C[C@H](O[C@H]4C[C@H](O)[C@H](O)[C@H](C)O4)[C@H](CC)[C@@H](C)O3)OC(=O)C=CC=C[C@@H]2C)C[C@H]1O[C@H]1C[C@H](O)[C@H](O)[C@H](C)O1
active: [1] 0.372 µM | [2] 0.833 µM | [3] 0.526 µM | [4] 0.743 µM | [10] 0.418 µM | [5] 0.935 µM | [6] 0.833 µM | [7] 0.469 µM | [8] 0.526 µM

C[C@]12CC[C@H]3[C@@H](CCC4=CC(=O)CC[C@@]43C)[C@H]1CC[C@H]2OC(=O)CCC1CCCC1
inactive: [1] | [6]
active: [4] 23.5 µM

CCCC[N+]1(C)[C@H]2CC(OC(=O)[C@H](CO)c3ccccc3)C[C@H]1[C@H]1O[C@H]12 (some centres not stated)
inactive: [1] | [3] | [5] | [6] | [7]

CCNC(=O)C[C@@H]1N=C(c2ccc(Cl)cc2)c2cc(OC)ccc2-n2c(C)nnc21
active: [1] 0.166 µM | [3] 0.0935 µM | [4] 0.209 µM | [10] 0.209 µM | [6] 1.05 µM | [7] 1.05 µM

COc1cccc2c1[C@]13CCN(CC4CC4)[C@H](C2)[C@]1(OC)CCC(=O)C3
inactive: [1] | [3] | [10] | [5] | [6] | [7]

O=S(=O)(F)Cc1ccccc1
inactive: [1] | [10] | [5] | [6]
active: [7] 0.0418 µM

CCNC(=O)CC1N=C(c2ccc(Cl)cc2)c2cc(OC)ccc2-n2c(C)nnc21 (configuration not stated)
active: [1] 13.2 µM | [9] 5.9 µM | [3] 5.9 µM | [4] 16.6 µM | [5] 10.5 µM | [6] 18.7 µM | [7] 11.8 µM

O=C1C=CC[C@@H]2[C@H]3CCCN4CCC[C@@H](CN12)[C@@H]34
inactive: [1] | [2] | [6]
active: [7] 20.9 µM

CC1(N2CCC(n3c([C@@H]4CCCNC4)nc4ccccc43)CC2)CCCCCCC1
active: [1] 7.43 µM | [5] 11.8 µM | [6] 20.9 µM | [7] 4.69 µM

C1=C2CCCN[C@H]2[C@@H]2C[C@H]1[C@@H]1CCCCN1C2
inactive: [1] | [3] | [10] | [5] | [6] | [7]

C=C1C[C@H]2[C@H]3CCC(=O)[C@@]3(C)CC[C@@H]2[C@@]2(C)C=CC(=O)C=C12
active: [1] 29.6 µM | [9] 14.8 µM | [4] 6.62 µM

COc1ccc(C(=O)c2c(C)n(CCN3CCOCC3)c3cc(I)ccc23)cc1
active: [1] 20.9 µM | [2] 5.26 µM
inactive: [7]

COC(=O)[C@@H](N)CCCN=C(N)N[N+](=O)[O-]
inactive: [1] | [10] | [5] | [7] | [8]

CN(C)NC(=O)CCC(=O)O
inactive: [1] | [3] | [4] | [5] | [6]

Clc1ccccc1C(c1ccccc1)(c1ccccc1)n1cccn1
active: [10] 16.6 µM | [7] 0.469 µM | [8] 23.5 µM
inactive: [1] | [2] | [5] | [6]

c1ccc2c(CN3CCNCC3)cccc2c1
not listed: [2] | [4] | [9]
inactive: all other assays above

C[C@@H]1CC[C@H]2[C@@H](C)C(=O)O[C@@H]3O[C@@]4(C)CC[C@H]1[C@]32OO4
inactive: [1] | [9] | [6]
active: [3] 11.8 µM | [10] 0.187 µM | [5] 13.2 µM | [7] 0.296 µM

C[C@@H]1[C@H](O)[C@@H](C)C=CC=CCCC=CC=CC=CC=C[C@H](O[C@H]2O[C@@H](C)[C@H](O)[C@@H](N)[C@@H]2O)CC2O[C@](O)(C[C@@H](O)[C@H](O)CC[C@@H](O)C[C@@H](O)C[C@@H](O)CC(=O)O[C@H]1C)C[C@H](O)[C@H]2C(=O)O
not listed: [2] | [4] | [9]
inactive: all other assays above

O=C(Nc1ccncc1)C(=O)c1cn(Cc2ccc(Cl)cc2)c2ccccc12
active: [1] 0.0209 µM | [9] 0.0074 µM | [3] 9.35 µM | [4] 14.8 µM | [5] 1.32 µM | [6] 0.118 µM | [7] 0.264 µM | [8] 0.187 µM

CCN1C[C@]2(OC(=O)c3ccccc3NC(C)=O)CC[C@H](OC)[C@@]34[C@H]5CC6[C@@H](OC)C[C@](O)(C(C[C@@H]23)[C@@H]14)[C@@]5(O)[C@@H]6OC
inactive: [1] | [3] | [5] | [7]

O=C(O)CNC(=O)c1c(O)c2ccccc2n(Cc2ccccc2)c1=O
inactive: [1] | [3] | [10] | [5] | [6] | [8]

CC(C)(O)C(=O)Nc1ccc([N+](=O)[O-])c(C(F)(F)F)c1
inactive: [10] | [6] | [8]
active: [1] 23.5 µM | [5] 5.26 µM | [7] 9.35 µM

CCCCCC[C@H]1C(=O)O[C@H](C)[C@H](NC(=O)c2cccc(NC=O)c2O)C(=O)O[C@@H](C)[C@@H]1OC(=O)CC(C)C
active: [1] 0.469 µM | [3] 0.132 µM | [4] 0.148 µM | [10] 0.235 µM | [5] 0.332 µM | [7] 4.69 µM

CC(=CCCC1=CCC(C2=CC(=O)OC2O)OC1O)CCC1=C(C)CCCC1(C)C (configuration not stated)
inactive: [1] | [3] | [10] | [6]
active: [7] 20.9 µM

CCCN1CCO[C@@H]2c3cc(O)ccc3OC[C@@H]21
active: [4] 16.6 µM | [7] 14.8 µM
inactive: [1] | [5] | [6]

O=C(N[C@@H](COc1ccc2[nH]c(=O)[nH]c2c1)c1ccccc1)c1cccn(Cc2ccc(F)c(F)c2)c1=O
inactive: [10]
active: [1] 18.7 µM | [2] 18.7 µM | [7] 16.6 µM

COc1ccc(CC2NCCc3cc(OC)c(OC)cc32)cc1OC (configuration not stated)
inactive: [1] | [3] | [10]

C[C@H]([C@H](O)CCC(C)(C)O)[C@H]1CC[C@@]2(O)C3=CC(=O)[C@@H]4C[C@@H](O)[C@@H](O)C[C@]4(C)[C@@H]3CC[C@]12C
active: [4] 14.8 µM
not listed: [2] | [9] | [10]
inactive: all other assays above

Oc1ccc2c3c1O[C@H]1c4[nH]c5c(c4C[C@@]4(O)[C@@H](C2)N(CC2CC2)CC[C@]314)C[C@@]1(O)[C@H]2Cc3ccc(O)c4c3[C@@]1(CCN2CC1CC1)[C@H]5O4
inactive: [1] | [3] | [10] | [5] | [7]

COc1ccc2c(c1)[C@]13CCCCC1C(C2)N(C)CC3 (some centres not stated)
inactive: [1] | [4] | [10] | [5] | [6] | [8]

C[C@]12CCC(=O)C(O)=C1CC[C@@H]1[C@H]3CCC(=O)[C@@]3(C)CC[C@@H]12
active: [4] 2.35 µM
inactive: [1] | [3] | [5] | [6]

CCOC(=O)Nc1ccc(NCc2ccc(F)cc2)cc1N
active: [1] 3.32 µM | [5] 14.8 µM | [7] 18.7 µM
not listed: [2]
inactive: all other assays above

C=C[C@@H]1CN2CCC1C[C@H]2[C@H](O)c1ccnc2ccccc12 (some centres not stated)
inactive: [3] | [6]
active: [1] 6.62 µM | [4] 7.43 µM | [5] 14.8 µM | [7] 18.7 µM | [8] 26.4 µM

COc1ccc2c(c1)CN(C)CC2c1ccc(Cl)c(Cl)c1 (configuration not stated)
active: [1] 23.5 µM | [9] 4.18 µM | [5] 16.6 µM | [7] 0.0833 µM
inactive: [6]

CN(C)[C@@H]1C(=O)C(C(N)=O)=C(O)[C@@]2(O)C(=O)C3=C(O)c4c(O)cccc4[C@@](C)(O)[C@H]3[C@H](O)[C@@H]12
inactive: [1] | [3] | [6] | [8]
active: [4] 10.5 µM | [10] 11.8 µM | [7] 5.9 µM

CCOP(=O)(OCC)C(C)NC(=O)N(CCCl)N=O (configuration not stated)
inactive: [1] | [5] | [6]

C=C[C@@H]1CN2CCC1C[C@@H]2[C@@H](O)c1ccnc2ccccc12 (some centres not stated)
active: [1] 7.43 µM | [4] 18.7 µM | [5] 18.7 µM | [7] 13.2 µM
inactive: [6]

CC[C@@H](C(N)=O)N1CCCC1=O
inactive: [1] | [2] | [10] | [6]

COc1ccc2c(c[n+](C)c3c4cc5c(cc4ccc23)OCO5)c1OC
active: [1] 4.69 µM | [3] 3.72 µM | [4] 6.62 µM | [10] 3.32 µM | [5] 7.43 µM | [6] 7.43 µM | [7] 4.69 µM

CC(=O)Nc1ccc(OC[C@](C)(O)C(=O)Nc2ccc([N+](=O)[O-])c(C(F)(F)F)c2)cc1
inactive: [3] | [5]

CO[C@H]1CCC(O[C@H]2C[C@H]([C@]3(C)CC[C@]4(C[C@H](O)[C@@H](C)[C@@H]([C@@H](C)C=C(C)C(=O)[C@H](C)C[C@H](C)C(=O)O)O4)O3)O[C@]3(O[C@@H]([C@H]4O[C@@](O)(CO)[C@H](C)C[C@H]4C)C[C@H]3C)[C@H]2C)O[C@H]1C (some centres not stated)
active: [2] 0.235 µM | [3] 0.372 µM | [4] 1.66 µM | [10] 0.296 µM | [5] 0.833 µM | [6] 5.26 µM | [7] 0.296 µM
